From PubChem
In the library only some 3.2% were active in any assay of this set; here they are far more common.
AmpC inh no detg: inhibitors of E. coli AmpC beta-lactamase without detergent. P00811. AmpC nitrocefin hydrolysis, absorbance 480 nm, 0.0001% Triton. Potency, µM (titrated, usually from 57.1 µM), for the others: at the highest dose activity change, negative = inhibition, most hits filed as inhibitors. 0.52% of 330,000 active. AID 485341;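 further: plate controls were no compound for no effect and no enzyme for full effect; nearly all actives have a fitted effect of over 20% in size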
Target sequence (P00811 whole entry, looked up): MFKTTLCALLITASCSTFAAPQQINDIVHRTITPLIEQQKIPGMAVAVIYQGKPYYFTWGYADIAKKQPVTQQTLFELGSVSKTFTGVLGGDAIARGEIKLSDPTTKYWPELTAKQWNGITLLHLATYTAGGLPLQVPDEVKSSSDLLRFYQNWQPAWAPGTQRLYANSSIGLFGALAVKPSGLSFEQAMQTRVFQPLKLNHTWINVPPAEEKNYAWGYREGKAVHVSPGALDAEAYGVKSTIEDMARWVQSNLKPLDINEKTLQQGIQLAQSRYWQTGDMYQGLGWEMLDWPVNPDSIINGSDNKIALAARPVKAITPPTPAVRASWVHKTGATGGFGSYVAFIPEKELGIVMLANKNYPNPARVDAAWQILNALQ
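AmpC (5.3 nM in the dispensed reagent) in 20 mM phosphate pH 7.0 with 0.01% (detergent screen) or 0.0001% Triton X-100 was preincubated with compounds for 15 min at room temperature. Nitrocefin was then added from an 800 uM solution, and hydrolysis was followed at 480 nm.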
AMA1-RON2 inh: disrupts binding of P. falciparum AMA1 to RON2; 0.2% of 360,000 active; Potency, µM (series often up to 58.2 µM), inactives show top-dose activity change, negative = inhibition, most hits filed as inhibitors; AlphaScreen AMA1-biotinylated RON2 peptide binding; AID 720542;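 further: 0% = vehicle wells and -100% = peptide control; nearly all actives have a fitted effect of over 45% in size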
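AMA1 (3D7) with his tag at 25 nM final met compounds first, then biotinylated RON2 peptide at 25 nM; detection used donor plus acceptor beads, 10 µg/mL apiece, read by AlphaScreen after 30 min at room temperature.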
RE007 growth inh: less growth of the S. pombe RE007 Vpr strain; Potency, µM (series often up to 92.2 µM), inactives show at the top dose activity change, negative = less growth, usual class: inhibitors; S. pombe RE007 Vpr strain, BacTiter-Glo ATP luminescence, 24 h; 0.21% of 360,000 active; active means well fitted falling curve with a large enough effect; inconclusive means small, poorly fitted or top-dose-only effect; inactive means no such curve, though single readings can be large or run the other way; further: nearly all actives have a fitted effect of over 50% in size
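Fission yeast RE007 carrying one integrated HIV-1 vpr copy, seeded at OD 0.01 in PMG+AL medium with 23 nL pinned compound. Grown 24 h at 30 degrees; viability read by BacTiter-Glo luminescence after 5 min.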
Sm TGR inh: inhibitors of Schistosoma mansoni thioredoxin glutathione reductase; purified TGR, DTNB reduction, TNB absorbance 405 nm; Potency, µM (titrated, usually from 114 µM), for the others: at the highest dose activity change, negative = inhibition, most hits filed as inhibitors; 3% of 360,000 active; AID 485364; further: nearly all actives have a fitted effect of over 60% in size
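First, TGR (20 nM dispensed) and NADPH were mixed with compound. Second, a 15 min room-temperature incubation followed. Third, further NADPH and then DTNB were added to start the reaction. Finally, TNB absorbance was monitored kinetically.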
AmpC inh detg: blocks E. coli AmpC beta-lactamase in detergent assay | P00811 | AmpC hydrolysis of nitrocefin, absorbance 480 nm, 0.01% Triton | Potency, µM (highest dose often 114 µM), for the others: at the top dose activity change, negative = inhibition, hits mostly inhibitors | 0.041% of 370,000 active | AID 485294;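 further: 0% = no-compound wells and -100% = no-enzyme wells; nearly all actives have a fitted effect of over 25% in size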
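AmpC (5.3 nM in the dispensed reagent) in 20 mM phosphate pH 7.0 with 0.01% (detergent screen) or 0.0001% Triton X-100 was preincubated with compounds for 15 min at room temperature. Nitrocefin was then added from an 800 uM solution, and hydrolysis was followed at 480 nm.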
* marks the source's active call; other numbers are inactive results; ? = inconclusive; . = no result given; [ ] = remark or other dose. Unless noted, the call rests on the fitted dose curve; in most records, active means well fitted curve in the direction sought with a large enough effect; inconclusive means small, poorly fitted or top-dose-only effect, or another doubt; inactive means no such curve, though single readings can be large; an effect the other way counts as inactive or inconclusive. Unless noted, on the % scale 0 is the no-effect control and ±100 the full control effect; potency means the concentration at half of the fitted maximal effect.

SMILES	AmpC inh no detg	AMA1-RON2 inh	RE007 growth inh	Sm TGR inh	AmpC inh detg
O=C(COc1ccc(F)cc1)NCC(c1ccc(Cl)cc1)N1CCCCC1 (stereo unspecified)	.	.	.	6.2%	3.0%
Cc1sc(NC(=O)c2ccco2)c(C(c2cccnc2)N2CCN(c3ccc(F)cc3)CC2)c1C (stereo unspecified)	52.2%	?	-1.7%	22.4µM*	-11.9%
CC[n+]1ccc(/C=C/c2ccc(N(C)C)cc2)c2ccccc21	21.6%	28.2µM*	12.6µM*	-21.3%	-8.5%
CCN1CCC(N(Cc2ccc(F)cc2)C(=O)Nc2cc(Cl)ccc2C(=O)OC)CC1	.	.	.	5.1%	12.5%
Cc1ccc(C(=O)O)cc1-n1c(C)ccc1-c1ccccc1	.	.	.	31.6µM*	0.9%
CCCCCc1c2c(cc(O)c1C(=O)O)OC(=O)c1c(cc(OC)cc1C(=O)CCCC)O2	-40.9%	-2.3%	0.5%	39.8µM*	-1.2%
CCOc1ccc(CCNC(=O)CSc2nnnn2-c2ccccc2)cc1OCC	.	.	.	-9.8%	-3.2%
O=C(Cn1ncc2ccsc2c1=O)N1CCN(c2ccc(F)cc2)CC1	.	.	.	1.5%	11.6%
Cn1cccc1Cc1nnc(SCC(=O)NCc2ccco2)n1-c1ccc(F)cc1	43.8%	3.1%	-13.2%	44.7µM*	-0.1%
O=C(CCNS(=O)(=O)c1ccc2c(c1)CCN2C(=O)C1CC1)N1CCN(c2ccc(F)cc2)CC1	.	.	.	-17.2%	-5.4%
COc1ccc(N2C(=O)CC(N3CCC(c4nc5ccccc5[nH]4)CC3)C2=O)cc1 (stereo unspecified)	12.9%	1.8%	39.8µM*	39.8µM*	2.8%
COc1cc(/C=N/NC(=O)c2ccc(-n3cccc3)cc2)ccc1O	14.1µM*	-5.5%	11.0%	-2.9%	-13.6%
COc1ccc(NC(=O)C2CCC(CNS(=O)(=O)c3ccc(Br)s3)CC2)cc1OC (stereo unspecified)	.	.	.	-0.8%	0.0%
O=C(NCc1ccco1)c1ccccc1NS(=O)(=O)c1ccc(Cl)s1	-55.1%	0.2%	2.2%	28.2µM*	-7.0%
CCOc1ccc(N2C(=O)C(Cl)=C(Nc3ccccc3O)C2=O)cc1	-44.9%	-1.0%	?	17.8µM*	0.3%
Cc1cn2c(=O)c(S(=O)(=O)NCc3ccc(F)cc3)c(C)nc2s1	.	.	.	4.6%	19.9%
CCOC(=O)C1CCN(Cc2ccc(OC)c(OCc3ccccc3)c2)CC1	0.4%	15.0%	-26.3%	0.2%	?
Cc1ccc2nc(NC(=O)CSc3[nH]c(=O)ncc3C)sc2c1	.	.	.	-5.7%	1.0%
COc1cccc2c(=O)n(CC(=O)N3CCCCC3)ccc12	39.8µM*	0.8%	0.1%	5.5%	2.3%
CC(=O)Nc1cc2c(cc1NC(=O)Cn1nc(-c3ccccc3F)ccc1=O)OCCO2	-6.6%	-7.3%	-1.5%	44.7µM*	-12.3%
CCOC(=O)c1cccc(NC(=O)c2nn(-c3ccc(OC)cc3)c(=O)c3c2c2ccccc2n3C)c1	.	.	.	1.9%	-7.4%
Cc1ccn2c(Nc3ccc4c(c3)OCO4)c(-c3ccc(C)o3)nc2c1	.	.	.	-30.2%	1.1%
O=C1c2ccccc2C(=O)C1(c1ccccc1)N1CCN(c2cccc(C(F)(F)F)c2)CC1	.	.	.	9.0%	18.4%
Cc1cccc(CSc2nc3ccncc3n2CC(=O)Nc2ccc(C)c(C)c2)c1	3.16µM*	.	.	0.3%	-12.9%
Cc1ccccc1C(=O)Nc1nc(-c2ccc(Br)cc2)ns1	.	.	.	8.4%	13.0%
SMILES	AmpC inh no detg	AMA1-RON2 inh	RE007 growth inh	Sm TGR inh	AmpC inh detg
Cc1nnc2c3ccccc3nc(Nc3cccc(O)c3)n12	.	.	.	0.9%	13.3%
Cc1cc(C)c2cc(CN(CC3CCCO3)C(=S)NCc3ccco3)c(=O)[nH]c2c1 (stereo unspecified)	54.9%	-26.5%	-8.1%	-28.2%[57.1 µM]	-1.3%
COC(=O)c1ccc2c(c1)C(C)(C)C(/C=C/c1ccccc1O)=[N+]2C	-36.6%	?	?	50.1µM*	6.1%
COc1ccccc1/C=C/C=N/n1c(-c2n[nH]c3c2CCC3)n[nH]c1=S	-36.7%	87.6%	6.5%	3.7%	10.9%
CCOc1ccc(CN(C(=O)/C=C/c2ccco2)C2CCS(=O)(=O)C2)cc1 (stereo unspecified)	38.9%	-7.0%	12.4%	4.47µM*	-9.0%
O=C(CC1S/C(=N/N=C/c2c[nH]c3ccccc23)NC1=O)Nc1ccccc1 (stereo unspecified)	25.1µM*	51.2%	12.1%	-1.9%	-2.8%
COc1ccc(C(=O)COC(=O)CCNS(=O)(=O)c2ccccc2)cc1Br	-32.9%	6.6%	-9.5%	-12.4%	-2.0%
C/C(CC(=O)Nc1ccc(N(C)C)cc1)=N\NC(=O)c1ccccc1O	-53.7%	34.5%	-19.3%	44.7µM*	-10.7%
O=C(c1cc2nc(-c3ccco3)cc(C(F)(F)F)n2n1)N1CCN(Cc2ccccc2)CC1	164.9%	1.8%	8.4%	50.1µM*	-11.1%
COC(=O)C1=C(C)N(CCc2ccccc2)C(=O)/C1=C\c1ccco1	-30.4%	?	-14.0%	44.7µM*	1.3%
Cc1oc2ncn(C)c(=O)c2c1C(=O)N1CCN(c2ccccc2)CC1	.	.	.	0.9%	2.8%
NC(=O)CCCn1c(C(=O)c2cc(Cl)c(N)c(Cl)c2)c2ccc(C(F)(F)F)cc2[n+]1[O-]	120.5%	-13.1%	-0.8%	?	?
CCC(C)S(=O)(=O)c1oc(-c2ccc(F)cc2)nc1S(=O)(=O)c1ccc(F)cc1 (stereo unspecified)	.	.	.	5.62µM*	0.8%
Cc1ccc(NC(=O)Cn2c(=O)n(Cc3ccccc3)c(=O)c3c(C)c(C(=O)N(C)C)sc32)c(C)c1	.	.	.	-0.3%	-1.5%
COc1cccc(C(=O)CN2CCN(S(=O)(=O)c3ccc(Cl)cc3)CC2)c1	.	.	.	22.4µM*	8.3%
COC(=O)[C@@]12C[C@@H](CC(=O)N3CCN(C(=O)C4CC4)CC3)C(=O)N(CCc3ccc(OC)c(OC)c3)C1=CCC(C)(C)C2	.	3.4%	?	.	.
COC(=O)c1cc(NC(=S)NC(=O)c2ccccc2)ccc1N1CCOCC1	23.8%	55.0%	-18.4%	25.1µM*	-5.1%
CCN1C(=O)/C(=C\c2ccco2)C(C(=O)OC)=C1C	-8.3%	-20.3%	-19.7%	-2.9%	3.2%
O=C(Nc1ccc(Cl)cc1)OCCn1nnnc1C(c1ccccc1)N1CCOCC1 (stereo unspecified)	78.3%	0.0%	1.8%	-8.0%	-9.0%
Cc1ccc2nc(N(Cc3cccnc3)C(=O)C3CCCCC3)sc2c1	.	.	.	-1.1%	-1.0%
COc1ccc(C(=O)CC2(O)C(=O)Nc3c(C)cccc32)c(OC)c1OC (stereo unspecified)	.	.	.	-1.4%	1.5%
C/C(CC(=O)Nc1ccc([N+](=O)[O-])cc1)=N\NC(=O)c1ccccc1O	-52.5%	75.3%	-10.6%	-24.8%	-15.8%
O=C(NCCn1cccc1)c1cccc2ccccc12	-43.5%	-6.2%	-8.6%	28.2µM*	-8.0%
